In PubChem BioAssay AID686979 (National Center for Advancing Translational Sciences (NCATS), 2013):
Among all 420,000 compounds or so, about 50,000 (12%) were called active. Entries that show only a call come without a potency. Not shown: some 26% with an inconclusive outcome. The full list was thinned out, with actives kept by preference. Unmarked numbers belong to inactive results. Calls come from the whole dose curve; as a rule, active = well fitted inhibition curve with a large enough effect; inconclusive = small, poorly fitted or top-dose-only effect; inactive = flat fitted curve, though single readings scatter.

experiment: qHTS for Inhibitors of human tyrosyl-DNA phosphodiesterase 1 (TDP1): qHTS in cells in presence of CPT; details: chicken DT40 Tdp1-/-;hTDP1 cells + 20 nM CPT, ATP luminescence, 48 h; series mostly up to 46.2 µM; note: nearly all actives have a fitted effect of over 55% in size
Outline: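 Cell growth measured by CellTiter-Glo luminescence after a minimum 48 h, 37 C compound exposure with 20 nM CPT in Tdp1-knockout DT40 cells stably expressing hTDP1, seeded 400/well; qHTS titration format.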
Potency is the fitted concentration of half-maximal effect.

| Structure (SMILES) | Potency | activity change, negative = growth inhibition |
| --- | --- | --- |
| CCOC(=O)/C=C/CN(C(=O)OC(C)(C)C)S(=O)(=O)N1CC=CC1 | inactive | – |
| COc1ccc(-c2onc3ccc(C(C)=O)cc23)cc1 | inactive | – |
| Cc1ccc(NC(=O)c2oc(=O)c3ccccc3c2-c2ccccc2)c(C)c1 | 23.1 µM (active) | – |
| COC(=O)c1cn(-c2ccccc2)nc1-c1cccnc1 | inactive | – |
| CCOc1ccc(NC(=S)N2CCC(NC(=O)c3ccccc3)CC2)cc1 | inactive | – |
| COC(=O)CC1=NN(c2ccccc2)C(=O)C1 | inactive | – |
| O=c1c(=O)n(Cc2c(F)cccc2Cl)ccn1Cc1ccccc1 | inactive | – |
| Nc1ccc(N=Nc2ccccc2Cl)c(N)n1 | inactive | – |
| O=[N+]([O-])/C=C/c1ccc2c(ccn2Cc2ccccc2)c1 | 3.26 µM (active) | – |
| O=S1(=O)CCOC[C@H](Cc2ccccc2)N1Cc1ccccc1Br | inactive | – |
| CN(CC1CCCO1)S(=O)(=O)c1ccc(C(=O)Nc2ccc([N+](=O)[O-])cc2)cc1 (stereo not drawn) | 23.1 µM (active) | – |
| Cc1ccc(C(C(=O)NCC2CCCO2)N(C(=O)c2snc(C(N)=O)c2N)c2ccc(C(C)C)cc2)o1 (stereo not drawn) | 23.1 µM (active) | – |
| CC(=O)Nc1ccc(Oc2ccc3c(c2)C(=O)NC3=O)cc1 | inactive | – |
| Cc1ccc(OC(=O)c2c(C)nn(-c3ccccc3)c2C)cc1 | inactive | – |
| O=c1c(-c2cccs2)nc2cnc(Oc3ccccc3)nc2n1-c1ccccc1 | inactive | – |
| O=C(C[C@H]1CC[C@@H](NC(=O)c2ccncc2)[C@@H](CO)O1)NCC1CC1 | inactive | – |
| NNC(=O)c1nnn(-c2nonc2N)c1CN1CCCC1 | inactive | – |
| CCCCCn1c(SCCC(C)C)nc2c1c(=O)[nH]c(=O)n2C | inactive | – |
| Cc1ccccc1C(=O)N1CCN(c2ccc(NC(=O)c3cccs3)cc2)CC1 | 18.4 µM (active) | – |
| c1ccc2c(C[n+]3csc4ccccc43)cccc2c1 | 0.92 µM (active) | – |
| NC(=O)c1c(NC(=O)c2ccccc2)sc2c1CCCC2 | inactive | – |
| Cc1ccc2c(c1)N(CC(=O)NCC1CCCO1)C(=O)CO2 (stereo not drawn) | inactive | – |
| CCOC(=O)c1cc(OC(=O)c2ccccc2Cl)n(-c2ccccc2)n1 | inactive | – |
| Cc1ccsc1C(=O)OCC(=O)NCCc1ccccc1 | inactive | – |
| O=S(=O)(c1ccc(OCC(O)CN2CCN(c3ccccc3Cl)CC2)cc1)N1CCOCC1 (stereo not drawn) | 14.6 µM (active) | – |
| COc1ccc(C(=O)NC(C)Cn2nc(C)cc2C)cc1OC1CCN(C(C)=O)CC1 (stereo not drawn) | inactive | – |

| Structure (SMILES) | Potency | activity change, negative = growth inhibition |
| --- | --- | --- |
| Cc1cccc(OCC(O)CN2CCN(S(=O)(=O)c3ccc(C)cc3C)CC2)c1 (stereo not drawn) | inactive | – |
| O=C(O)c1cccc(S(=O)(=O)N2CC=C(c3ccccc3)CC2)c1 | inactive | – |
| CC(=O)c1c(C)[nH]c(C(=O)OCC(=O)NCCC(C)C)c1C | inactive | – |
| CCCCCC(O)(CCN1CCCCC1)c1ccccc1 (stereo not drawn) | inactive | – |
| O=C(Nc1cc(C(F)(F)F)ccc1Cl)c1cc2nc(-c3ccc4c(c3)OCO4)cc(C(F)(F)F)n2n1 | inactive | – |
| Cc1ccc(S(=O)(=O)NCC(=O)N(CC(=O)NCC2CCCO2)c2cccc(F)c2)cc1 (stereo not drawn) | inactive | – |
| Cc1cccc(OCC(=O)NCCNC(=O)c2cccnc2)c1 | inactive | – |
| CCc1nnc(NC(=O)c2cc(S(=O)(=O)N3CCN(CC)CC3)ccc2Cl)s1 | inactive | – |
| COc1cc(CNCc2cccs2)cc(Br)c1OC | inactive | – |
| Cc1ccc(S(=O)(=O)N2CC(C)N(S(C)(=O)=O)C2)cc1 (stereo not drawn) | inactive | – |
| O=C(CSc1n[nH]c(=O)n1-c1ccccc1)Nc1ccccc1C(F)(F)F | inactive | – |
| COc1ccc(CC(=O)N/N=C(\C)c2ccccn2)cc1 | 3.66 µM (active) | – |
| Cc1cccnc1NC(=O)c1cccc(S(=O)(=O)N2CCN(c3ccc(F)cc3)CC2)c1 | 18.4 µM (active) | – |
| CCN(CCCNC(=O)c1cc(Nc2ccc(OC)cc2)nc2ccccc12)c1cccc(C)c1 | 20.6 µM (active) | – |
| COc1ccccc1C(=O)OCC(=O)NCCNC(=O)COC(=O)c1ccccc1OC | inactive | – |
| CC(=O)Nc1ccc(S(=O)(=O)NC(C)C(=O)OCC(=O)NC2CCCC2)cc1 (stereo not drawn) | inactive | – |
| CN(C)/C(=N\OC(=O)c1ccccc1)c1nonc1N | inactive | – |
| O=C(CC1Oc2ccccc2NC1=O)NCc1ccc(F)cc1 (stereo not drawn) | inactive | – |
| COc1ccc(C)cc1NC(=O)CCCN1C(=O)NC(C)(C)C1=O | inactive | – |
| CCOC(=O)C(C)Sc1nc2ccccc2c(=O)n1CC1CCCCC1 (stereo not drawn) | 12.6 µM (active) | – |
| Cc1ccc(NC(=O)COC(=O)C2C3CC4OC(=O)C2C4C3)cc1Cl (stereo not drawn) | inactive | – |
| O=C(c1cc(COc2ccc(F)cc2F)on1)N1CCOCC1 | inactive | – |
| CC(=O)N1CCC2(CCCN(Cc3ccc(C#N)cc3)C2)CC1 | inactive | – |
| O=c1cnnc(Nc2ccccc2)[nH]1 | inactive | – |
| CCNc1nc(Oc2ccc(C(=O)OC)cc2)nc(N2CCOCC2)n1 | inactive | – |
| O=C(Nc1cccc([N+](=O)[O-])c1)Nc1ccc(Cl)cn1 | inactive | – |

| Structure (SMILES) | Potency | activity change, negative = growth inhibition |
| --- | --- | --- |
| Cc1[nH]c2ccccc2c1C(=O)C(=O)N(C)c1ccccc1 | inactive | – |
| COc1cc([N+](=O)[O-])cc([N+](=O)[O-])c1NC(=O)N1CCOCC1 | inactive | – |
| Cc1oc(-c2cccc(NC(=O)c3ccccc3)c2)nc1CNC(=O)c1cnc2ccccn2c1=O | inactive | – |
| O=C(Nc1ccccn1)C1CCN(S(=O)(=O)c2ccccc2)CC1 | inactive | – |
| COc1ccc(C(=O)OCC(=O)NCC2CCCCC2)cc1S(=O)(=O)N1CCCc2ccccc21 | inactive | – |
| CC1CCN(C(=O)c2ccccc2NC(=O)Cc2ccccc2)CC1 | inactive | – |
| Cc1c(Br)cc(C(=O)N2CCCCCC2)c(C)c1C | inactive | – |
| N#CC1=C(N)Oc2[nH]c(=S)[nH]c(=O)c2C12C(=O)Nc1ccccc12 (stereo not drawn) | inactive | – |
| CCSc1nnc(SCC(=O)NNC(=O)c2ccccc2F)s1 | inactive | – |
| C=CCN(CC=C)C(=O)COC(=O)c1n[nH]c2ccccc12 | inactive | – |
| CCOc1ccc(NC(=O)c2cc(S(=O)(=O)N3CCCC3)c[nH]2)cc1 | inactive | – |
| CCCOc1ccc(C2NC(=O)NC(c3ccccc3)=C2C(C)=O)cc1OCC (stereo not drawn) | 23.1 µM (active) | – |
| COc1ccc(Nc2nc(N)nc(CSC(=S)N3CCC(C)CC3)n2)cc1 | inactive | – |
| CC(=O)Nc1ccc(NC(=O)CS(=O)(=O)c2cn(CC(=O)N3CCCCC3)c3ccccc23)cc1 | inactive | – |
| O=NN(CCCl)C(=O)NCCc1cccc[n+]1[O-] | inactive | – |
| CCOC(=O)CSc1nc2c(sc(=S)n2CCc2ccccc2)c(=O)n1Cc1ccco1 | 20.6 µM (active) | – |
| O=C1NC(CC(=O)N2CCC(n3c(C4CCC4)nc4cccnc43)CC2)c2ccccc21 (stereo not drawn) | – | -6.43% [at 9.04 µM] |
| Cc1ccccc1N1CC(C(=O)Nc2ccc(S(=O)(=O)N3CCCC3)cc2)CC1=O (stereo not drawn) | inactive | – |
| CCOc1ccc(NS(=O)(=O)c2ccc(C(=O)NCC3CCCO3)cc2)cc1 (stereo not drawn) | inactive | – |
| CCOC(=O)C1CCCN(C(=O)C2CCN(c3nnc(-n4cccc4)s3)CC2)C1 (stereo not drawn) | inactive | – |
| O=C(O)c1ccc(Cn2c(=S)[nH]c3cc(Cl)ccc3c2=O)cc1 | inactive | – |
| COc1ccccc1OCCNC(=O)CCNC(=O)c1ccccc1Cl | inactive | – |
| CCc1ccccc1N1C(=O)C2C3CC(=O)C(c4ccccc43)C2C1=O (stereo not drawn) | inactive | – |
| CCCCOc1ccc(NC(=O)[C@@H]2CCCN2C(=O)C2CCN(S(=O)(=O)c3ccc(C)cc3)CC2)cc1 | inactive | – |
| COc1ccc(C(=O)C2CCCN(S(=O)(=O)c3cccc(C)c3)C2)c(C)c1 (stereo not drawn) | 16.4 µM (active) | – |
| COc1ccc(-c2nc3ccccc3c(=O)n2CCc2ccc(O)cc2)cc1 | 14.6 µM (active) | – |

| Structure (SMILES) | Potency | activity change, negative = growth inhibition |
| --- | --- | --- |
| Cc1ccc(C(=O)Nc2c(-c3ccccc3)[nH][nH]c2=O)cc1 | inactive | – |
| O=S1(=O)CC(N2CCN(CCO)CC2)CN1Cc1cn(Cc2ccc(Cl)cc2)nn1 (stereo not drawn) | inactive | – |
| Cc1ccc(C(=O)c2ccc(N3CCN(C)CC3)c([N+](=O)[O-])c2)cc1 | 18.4 µM (active) | – |
| C[C@H](CO)N1C[C@H](C)[C@@H](CN(C)S(=O)(=O)c2ccc(F)cc2)OCc2cnnn2CCCC1=O | inactive | – |
| COc1ccc(S(=O)(=O)NCC(c2ccc(C)cc2)N2CCN(C)CC2)cc1OC (stereo not drawn) | inactive | – |
| Cc1ccc2c(=O)cc(C(=O)Nc3sc4c(c3C(=O)NCc3cccnc3)CCCC4)oc2c1 | inactive | – |
| CCC(=O)Nc1nc(OC)cc(OC)n1 | inactive | – |
| COc1cc(SC)ccc1C(=O)NCCOc1ccccc1Cl | inactive | – |
| O=C(O)CCn1c(SCc2cc(=O)n3ccccc3n2)nc2ccsc2c1=O | inactive | – |
| S=C(NCc1ccco1)Nc1ccc2c(c1)OCCO2 | inactive | – |
| Cc1ccsc1C(=O)N[C@@H](C)c1nnc2ccccn12 | inactive | – |
| CC(NC(=O)CCc1cn(Cc2ccccc2Cl)c2ccccc12)c1ccccc1 (stereo not drawn) | 20.6 µM (active) | – |
| CC(C)C(NC(=O)C1CCC(C(C)(C)C)CC1)C(=O)NCCCN1CCCCC1 (stereo not drawn) | inactive | – |
| COc1ccc(NC(=O)CCCNC(=O)Cn2cnc3sc4c(c3c2=O)CCCC4)cc1OC | inactive | – |
| CCc1ccc(-c2nn(-c3ccccc3)cc2CSC(=N)N)cc1 | 16.4 µM (active) | – |
| COc1ccc(NC(C)=O)cc1NC(=O)CN1CCN(c2ccccn2)CC1 | inactive | – |
| Cn1c(=O)sc2cc(NS(=O)(=O)c3ccc(C(C)(C)C)cc3)ccc21 | inactive | – |
| CCOc1ccc(NC(=O)c2cn(C3CCCCC3)c(=O)c3c2c2ccccc2n3C)cc1 | inactive | – |
| CCC(=O)Nc1ccc2c(c1)nc(CCN1CCN(C)CC1)n2C | inactive | – |
| CCc1ccc(NC(=O)CN2CCC(C(=O)c3ccc(OC)cc3)CC2)cc1 | 5.8 µM (active) | – |
| COc1cccc(CNC(=O)C2CCN(S(=O)(=O)c3ccc4c(ccn4C)c3)CC2)c1 | inactive | – |
| O=C(NCCc1ccc2c(c1)OCCO2)c1cc2ccccc2o1 | 16.4 µM (active) | – |
| CCOc1cc(C=NNC(=O)CCCC(=O)NN=Cc2ccc(O)c(OCC)c2)ccc1O | inactive | – |
| Nc1ncnc2c1ncn2[C@@H]1O[C@H](C(=O)N2CCSC2)[C@@H](O)[C@H]1O | inactive | – |
| CC(C)C[C@H](CO)Nc1nc(N(C)c2cccc(Cl)c2)c2ncn(C(C)C)c2n1 | 16.4 µM (active) | – |
